Data taken from PubChem BioAssay (Tox21).
Results filed as inconclusive are left out. Calls of active or inactive are those of the source. Unless noted, the call rests on the fitted dose curve; in most records, active means well fitted curve in the direction sought with a large enough effect in the repeat runs; inconclusive means weak or mixed curves; inactive means no such curve, though single readings can be large; an effect the other way counts as inactive or inconclusive.

What was measured:
[1] = qHTS assay to identify aromatase inhibitors - cell viability counter screen (AID 743084);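 further: cells stimulated with testosterone during compound exposure; nearly all actives have a fitted effect of over 55% in size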; further: potency means the concentration at half of the fitted maximal effect
[2] = qHTS assay to identify small molecule that activate the aryl hydrocarbon receptor (AhR) signaling pathway - cell viability counter screen (AID 743086); further: nearly all actives have a fitted effect of over 45% in size; further: potency means the concentration at half of the fitted maximal effect
In short: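 HepG2-AhR-luc (HG2L7.5c1) cells, 4000/well, treated 24 h at 37 C with compound; viability measured as CellTiter-Fluor fluorescence after 30 min in the same wells as the luciferase read.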

[3] = qHTS assay to identify small molecule antagonists of the peroxisome proliferator-activated receptor gamma (PPARg) signaling pathway - cell viability counter screen (AID 743194); further: nearly all actives have a fitted effect of over 55% in size; further: potency means the concentration at half of the fitted maximal effect
In short: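 Cytotoxicity counter screen in PPARg-bla HEK293H cells, same wells as reporter assay. Compounds plus 50 nM rosiglitazone (final) for 17 h at 37 C, then viability read by CellTiter-Glo luminescence.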

[4] = qHTS assay for small molecule agonists of the antioxidant response element (ARE) signaling pathway - cell viability counter screen (AID 743203; calls by dose curve; further: nearly all actives have a fitted effect of over 55% in size; further: potency means the concentration at half of the fitted maximal effect)
In short: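 Cells (ARE-bla HepG2, 2,000/well) receive DMSO-dissolved compounds after a 5 hrs rest. Plates incubate 16 hrs at 37C/5% CO2. CellTiter-Glo luminescence is then recorded after 30 min at room temperature.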

[5] = qHTS assay for small molecule activators of the heat shock response signaling pathway (AID 743210; active means well fitted activation curve with a large enough effect in the signal ratio in the repeat runs, with a control signal flat, not every such curve was filed as active; the % refers to the signal ratio; further: series mostly up to about 63 µM)
In short: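 HSE-bla HeLa cells (beta-lactamase reporter under heat shock response elements), plated overnight, then exposed to compounds 5 h at 37 C; LiveBLAzer B/G FRET substrate added, 2.5 h at room temperature, fluorescence intensity read.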

[6] = qHTS assay to identify small molecule agonists of the peroxisome proliferator-activated receptor delta (PPARd) signaling pathway - cell viability counter screen (AID 743211); further: nearly all actives have a fitted effect of over 55% in size; further: potency means the concentration at half of the fitted maximal effect
In short: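 Read-out: CellTiter-Glo luminescence, 30 min RT, measured in the same wells as the beta-lactamase reporter. Cells: GeneBLAzer PPAR delta UAS-bla HEK293H, 3000 cells/well, compound exposure 17 h at 37C.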

[7] = qHTS assay to identify small molecule antagonists of the peroxisome proliferator-activated receptor delta (PPARd) signaling pathway - cell viability counter screen (AID 743213); further: nearly all actives have a fitted effect of over 50% in size; further: potency means the concentration at half of the fitted maximal effect
In short: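 Luminescence from CellTiter-Glo, added after the bla read and incubated 30 min at room temperature, gives viability of HEK293H PPARd-bla cells exposed to compounds for 17 h at 37 C with 300 nM L165041.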

[8] = qHTS assay to identify small molecule agonists of the farnesoid-X-receptor (FXR) signaling pathway - cell viability counter screen (AID 743218); further: nearly all actives have a fitted effect of over 45% in size; further: potency means the concentration at half of the fitted maximal effect
In short: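 In GeneBLAzer FXR-UAS-bla HEK 293T cells, compounds act for 16 h at 37 C. Cell viability is then scored in the reporter wells by CellTiter-Glo, 30 min at RT, luminescence.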

[9] = qHTS assay to identify small molecule antagonists of the farnesoid-X-receptor (FXR) signaling pathway - cell viability counter screen (AID 743221; active means well fitted cell-killing curve with a large enough effect in the repeat runs, not every such curve was filed as active; further: nearly all actives have a fitted effect of over 50% in size; further: potency means the concentration at half of the fitted maximal effect)
In short: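 HEK 293T FXR-bla cells, 5 h pre-incubation; compound + CDCA 50 uM final, 16 h, 37 C; beta-lactamase FRET read first, then CellTiter-Glo luminescence, 30 min RT.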

[10] = biological target: Aryl hydrocarbon receptor (Homo sapiens) (UniProt P35869); assay: qHTS assay to identify small molecule that activate the aryl hydrocarbon receptor (AhR) signaling pathway (AID 743085); further: nearly all actives have a fitted effect of over 15% in size; further: potency means the concentration at half of the fitted maximal effect;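 on activation: HG2L7.5c1 human HepG2 liver cells with stably integrated DRE-driven firefly reporter; series mostly up to about 70 µM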
In short: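 Luminescence read-out: ONE-Glo reagent, 30 min at room temperature, in HG2L7.5c1 HepG2 reporter cells treated 24 h at 37C. Viability was measured beforehand by CellTiter-Fluor fluorescence after 30 min at 37C.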

[11] = biological target: Bile acid receptor (Homo sapiens) (UniProt Q96RI1); assay: qHTS assay to identify small molecule agonists of the farnesoid-X-receptor (FXR) signaling pathway (AID 743220; active means well fitted activation curve with a large enough effect in the signal ratio in the repeat runs, not every such curve was filed as active; the % refers to the signal ratio)
In short: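 Beta-lactamase reporter under UAS control in GeneBLAzer FXR HEK 293T cells (5000/well) measured with LiveBLAzer FRET substrate after 2 h at room temperature. Compound exposure lasted 16 h at 37C.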

[12] = qHTS assay for small molecule activators of the heat shock response signaling pathway - cell viability counter screen (AID 743209); further: nearly all actives have a fitted effect of over 50% in size; further: potency means the concentration at half of the fitted maximal effect
In short: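 Quantitative HTS format, Tox21 10K library. HeLa cells carrying an HSE-driven beta-lactamase reporter were treated 5 h at 37 C, then assessed for viability by CellTiter-Glo luminescence.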

[13] = biological target: Vitamin D3 receptor (Homo sapiens) (UniProt P11473); assay: qHTS assay to identify small molecule antagonists of the vitamin D receptor (VDR) signaling pathway (AID 743223; active means well fitted inhibition curve with a large enough effect in the signal ratio in the repeat runs, not every such curve was filed as active; the % refers to the signal ratio; further: potency means the concentration at half of the fitted maximal effect)
In short: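 Beta-lactamase reporter read-out: FRET substrate fluorescence after 2 h at room temperature, following 16 h exposure of VDR-bla cells to test compound plus 3 nM (final) 1alpha,25-dihydroxyvitamin D3 agonist at 37C.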

[14] = biological target: Peroxisome proliferator-activated receptor delta (Homo sapiens) (UniProt Q03181); assay: qHTS assay to identify small molecule agonists of the peroxisome proliferator-activated receptor delta (PPARd) signaling pathway (AID 743212; calls by dose curve)
In short: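 GeneBLAzer UAS-bla HEK293H cells carrying a PPARδ construct were exposed to compounds at 37 °C. Beta-lactamase activity was read by FRET fluorescence after 2 h at room temperature with LiveBLAzer B/G substrate.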

[15] = biological target: Peroxisome proliferator-activated receptor delta (Homo sapiens) (UniProt Q03181); assay: qHTS assay to identify small molecule antagonists of the peroxisome proliferator-activated receptor delta (PPARd) signaling pathway (AID 743215; active means well fitted inhibition curve with a large enough effect in the signal ratio in the repeat runs, not every such curve was filed as active; the % refers to the signal ratio;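 further: cells stimulated with agonist L165041 at 300 nM final during compound exposure; series mostly up to about 62 µM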)
In short: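 Antagonist-mode beta-lactamase reporter screen: HEK293H cells with UAS-bla under PPARd control, stimulated by 300 nM L165041 (final) alongside test compound for 17 h at 37 C, then FRET fluorescence after 2 h substrate incubation.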

[16] = biological target: Bile acid receptor (Homo sapiens) (UniProt Q96RI1); assay: qHTS assay to identify small molecule antagonists of the farnesoid-X-receptor (FXR) signaling pathway (AID 743217; active means well fitted inhibition curve with a large enough effect in the signal ratio in the repeat runs, not every such curve was filed as active; the % refers to the signal ratio)
In short: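 Beta-lactamase reporter under UAS control in HEK 293T cells; compound exposure 16 h at 37 °C in the presence of chenodeoxycholic acid (50 uM final); signal from B/G FRET substrate after 2 h at room temperature.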

[17] = biological target: Vitamin D3 receptor (Homo sapiens) (UniProt P11473); assay: qHTS assay to identify small molecule agonists of the vitamin D receptor (VDR) signaling pathway (AID 743222; calls by dose curve)
In short: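 Agonist activity measured in VDR-bla reporter cells. Exposure 16 h, 37C, 5% CO2; detection by B/G FRET substrate, 2 h RT.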

[18] = qHTS assay for small molecule agonists of the antioxidant response element (ARE) signaling pathway (AID 743202; active means well fitted activation curve with a large enough effect in the signal ratio in the repeat runs, not every such curve was filed as active; the % refers to the signal ratio)
In short: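 ARE-bla HepG2 cells (beta-lactamase reporter under the antioxidant response element), plated 5 hours, then exposed to compounds 16 hours at 37 C. LiveBLAzer B/G FRET substrate added for 2 hours at room temperature; fluorescence intensity read.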

[19] = biological target: Peroxisome proliferator-activated receptor gamma (Homo sapiens) (UniProt P37231); assay: qHTS assay to identify small molecule agonists of the peroxisome proliferator-activated receptor gamma (PPARg) signaling pathway (AID 743094; active means well fitted activation curve with a large enough effect in the signal ratio in the repeat runs, not every such curve was filed as active; the % refers to the signal ratio; further: potency means the concentration at half of the fitted maximal effect)
In short: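 Stably transfected HEK293H cells (GeneBLAzer PPARg UAS-bla) were incubated with test substances for 17 h at 37C after a 5 h pre-incubation; beta-lactamase activity was then detected by FRET substrate fluorescence.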

Measured: Potency

Chain of Vitamin D3 receptor (Homo sapiens) (P11473 whole entry, looked up): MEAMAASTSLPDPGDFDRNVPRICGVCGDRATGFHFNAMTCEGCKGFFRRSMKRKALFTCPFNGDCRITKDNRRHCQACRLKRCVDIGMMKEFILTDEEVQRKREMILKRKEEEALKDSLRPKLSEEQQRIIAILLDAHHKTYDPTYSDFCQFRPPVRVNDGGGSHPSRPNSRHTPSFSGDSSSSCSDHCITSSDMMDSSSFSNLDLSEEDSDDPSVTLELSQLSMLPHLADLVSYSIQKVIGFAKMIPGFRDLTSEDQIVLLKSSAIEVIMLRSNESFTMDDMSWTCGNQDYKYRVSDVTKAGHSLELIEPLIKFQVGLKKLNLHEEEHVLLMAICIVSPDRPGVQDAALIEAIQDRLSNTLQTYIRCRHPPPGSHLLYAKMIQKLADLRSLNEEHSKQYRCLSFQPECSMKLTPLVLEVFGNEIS
Chain of Peroxisome proliferator-activated receptor delta (Homo sapiens) (Q03181 whole entry, looked up): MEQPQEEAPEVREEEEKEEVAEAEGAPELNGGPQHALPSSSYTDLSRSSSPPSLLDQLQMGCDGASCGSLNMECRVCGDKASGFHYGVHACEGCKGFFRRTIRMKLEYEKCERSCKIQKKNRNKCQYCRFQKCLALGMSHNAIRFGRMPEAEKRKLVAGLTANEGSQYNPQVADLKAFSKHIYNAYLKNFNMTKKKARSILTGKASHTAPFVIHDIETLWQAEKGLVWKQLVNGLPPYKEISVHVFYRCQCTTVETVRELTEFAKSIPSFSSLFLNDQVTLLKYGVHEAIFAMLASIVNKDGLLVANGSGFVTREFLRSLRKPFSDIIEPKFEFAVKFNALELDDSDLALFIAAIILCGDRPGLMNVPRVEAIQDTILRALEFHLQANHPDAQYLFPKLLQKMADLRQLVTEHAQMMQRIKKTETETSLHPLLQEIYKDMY
Chain of Aryl hydrocarbon receptor (Homo sapiens) (P35869 whole entry, looked up): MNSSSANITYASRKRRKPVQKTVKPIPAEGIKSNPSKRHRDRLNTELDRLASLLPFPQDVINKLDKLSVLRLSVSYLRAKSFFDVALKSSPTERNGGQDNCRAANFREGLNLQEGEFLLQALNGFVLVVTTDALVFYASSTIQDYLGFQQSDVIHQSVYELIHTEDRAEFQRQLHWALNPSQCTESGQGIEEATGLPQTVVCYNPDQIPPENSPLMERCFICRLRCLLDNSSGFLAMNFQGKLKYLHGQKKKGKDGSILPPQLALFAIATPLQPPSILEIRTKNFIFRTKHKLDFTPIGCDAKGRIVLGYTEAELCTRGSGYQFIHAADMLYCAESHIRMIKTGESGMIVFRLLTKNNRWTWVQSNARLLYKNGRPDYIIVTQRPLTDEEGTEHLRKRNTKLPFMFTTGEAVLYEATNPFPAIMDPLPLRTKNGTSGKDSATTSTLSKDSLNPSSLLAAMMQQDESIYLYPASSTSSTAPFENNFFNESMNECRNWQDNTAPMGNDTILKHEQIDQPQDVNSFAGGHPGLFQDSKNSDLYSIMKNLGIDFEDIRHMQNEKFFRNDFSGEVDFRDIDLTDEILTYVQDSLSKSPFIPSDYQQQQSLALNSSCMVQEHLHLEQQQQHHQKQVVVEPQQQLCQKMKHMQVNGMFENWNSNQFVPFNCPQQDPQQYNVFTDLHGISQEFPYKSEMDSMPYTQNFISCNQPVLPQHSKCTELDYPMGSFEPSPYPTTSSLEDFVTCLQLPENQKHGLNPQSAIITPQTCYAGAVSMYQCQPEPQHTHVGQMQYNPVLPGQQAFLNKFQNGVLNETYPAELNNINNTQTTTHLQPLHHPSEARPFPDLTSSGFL
Chain of Bile acid receptor (Homo sapiens) (Q96RI1 whole entry, looked up): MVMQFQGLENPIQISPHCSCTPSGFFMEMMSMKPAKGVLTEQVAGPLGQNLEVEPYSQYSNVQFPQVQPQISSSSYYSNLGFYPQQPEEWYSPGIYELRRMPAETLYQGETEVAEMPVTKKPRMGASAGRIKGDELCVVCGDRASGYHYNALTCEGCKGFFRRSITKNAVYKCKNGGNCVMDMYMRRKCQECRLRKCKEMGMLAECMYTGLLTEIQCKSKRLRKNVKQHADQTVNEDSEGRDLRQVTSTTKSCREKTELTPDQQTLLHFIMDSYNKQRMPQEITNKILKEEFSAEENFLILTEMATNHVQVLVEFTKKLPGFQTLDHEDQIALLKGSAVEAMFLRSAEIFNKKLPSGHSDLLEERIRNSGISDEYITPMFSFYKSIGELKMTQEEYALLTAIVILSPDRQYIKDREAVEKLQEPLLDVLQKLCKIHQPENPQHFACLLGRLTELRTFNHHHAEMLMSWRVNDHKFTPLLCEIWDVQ
Chain of Peroxisome proliferator-activated receptor gamma (Homo sapiens) (P37231 whole entry, looked up): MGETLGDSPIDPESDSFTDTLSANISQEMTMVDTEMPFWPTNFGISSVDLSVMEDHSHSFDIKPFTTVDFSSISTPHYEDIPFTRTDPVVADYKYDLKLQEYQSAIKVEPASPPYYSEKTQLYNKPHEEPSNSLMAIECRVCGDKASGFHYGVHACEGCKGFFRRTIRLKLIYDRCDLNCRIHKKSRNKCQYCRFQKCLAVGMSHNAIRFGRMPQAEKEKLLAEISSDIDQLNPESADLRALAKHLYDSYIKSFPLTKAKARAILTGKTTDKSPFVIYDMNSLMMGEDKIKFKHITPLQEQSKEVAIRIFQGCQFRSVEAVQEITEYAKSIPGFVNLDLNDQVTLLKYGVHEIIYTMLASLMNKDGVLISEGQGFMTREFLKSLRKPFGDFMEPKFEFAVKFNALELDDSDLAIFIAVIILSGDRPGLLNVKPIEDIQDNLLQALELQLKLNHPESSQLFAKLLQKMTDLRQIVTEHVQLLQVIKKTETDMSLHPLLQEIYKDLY

CCN(CC)CCNC(=O)c1c(C)[nH]c(/C=C2\C(=O)Nc3ccc(F)cc32)c1C
active: [1] 26.6 µM | [2] 11.9 µM | [3] 16.8 µM | [4] 29.8 µM | [6] 23.7 µM | [7] 4.73 µM | [8] 13.3 µM | [9] 21.1 µM
inactive: [5]

CSc1ccc(/C=C2/C(C)=C(CC(=O)O)c3cc(F)ccc32)cc1
inactive: [1] | [3] | [4] | [7] | [11] | [9]
active: [10] 9.44 µM

Oc1ccc(C2(c3ccc(O)cc3)CC3CC2C2CCCC32)cc1 (centres undefined)
inactive: [10]
active: [1] 33 µM | [3] 26.5 µM | [4] 58.7 µM | [12] 52.8 µM | [7] 23.6 µM | [8] 18.7 µM | [13] 47 µM

Nc1ccccc1O
active: [1] 67.7 µM | [10] 21.4 µM
not listed: [2] | [4] | [12] | [18] | [19]
inactive: all other assays above

O=C1C=CC(=O)N1
inactive: [10] | [11] | [17]
active: [1] 9.95 µM | [3] 25.2 µM | [4] 62.8 µM | [6] 40 µM | [7] 44.8 µM

CC(C)(C)c1ccc(C(=O)CCCN2CCC(OC(c3ccccc3)c3ccccc3)CC2)cc1
active: [4] 29.8 µM | [12] 29.8 µM | [7] 16.8 µM | [8] 26.6 µM
inactive: [1] | [2] | [11]

Cc1cc(N)c(S(=O)(=O)O)cc1Cl
not listed: [10] | [11] | [16] | [19]
inactive: all other assays above

Nc1ccc(N)c2ccccc12
active: [1] 3.85 µM | [2] 4.32 µM | [3] 1.23 µM | [4] 0.611 µM | [12] 34.6 µM | [6] 15.5 µM | [8] 43.6 µM

O=C(Nc1ccc(Oc2ccc(Cl)cc2)c(Cl)c1)c1cc(I)cc(I)c1O
active: [3] 5.31 µM
inactive: [1] | [2] | [19] | [11] | [17] | [13]

O=C1C=CC(=O)N1c1ccc(Cc2ccc(N3C(=O)C=CC3=O)cc2)cc1
inactive: [10] | [14]
active: [1] 9.69 µM | [3] 13.8 µM | [4] 17.2 µM | [12] 17.4 µM | [7] 34.7 µM

CCCCCCCCCCn1cc[n+](CCCCCCCCCC)c1C
active: [1] 24.4 µM | [3] 6.93 µM | [4] 19.4 µM | [12] 21.9 µM | [6] 7.77 µM | [7] 13.8 µM | [8] 39 µM | [9] 34.7 µM | [13] 19.5 µM
inactive: [10]

CCC1=C[C@@H]2CN(C1)Cc1c([nH]c3ccccc13)[C@@](C(=O)OC)(c1cc3c(cc1OC)N(C)[C@H]1[C@@](O)(C(=O)OC)[C@H](OC(C)=O)[C@]4(CC)C=CCN5CC[C@]31[C@@H]54)C2
inactive: [1] | [10] | [3] | [12] | [5] | [15] | [17]
active: [8] 26.6 µM

Cc1cc(O)c(C(C)(C)C)cc1Sc1cc(C(C)(C)C)c(O)cc1C
inactive: [10]
active: [1] 30.6 µM | [3] 10.9 µM | [4] 7.68 µM | [12] 10.9 µM | [6] 3.88 µM | [7] 3.46 µM | [8] 8.69 µM | [9] 9.75 µM

N=C1N=C(N)c2cc3ccccc3cc21
active: [1] 61.1 µM | [10] 11.2 µM | [3] 54.9 µM | [4] 43.3 µM | [12] 25.9 µM | [8] 44.8 µM | [9] 54.9 µM

CCCCCCCCCCCCCCCCCC[N+](C)(C)C
inactive: [2]
active: [1] 27.4 µM | [3] 27.6 µM | [4] 48.7 µM | [12] 34.8 µM | [6] 13.8 µM | [7] 27.6 µM | [8] 24.6 µM | [9] 55.1 µM

CCCCCCCC/C=C\CCCCCCCCOCCO
inactive: [10]
active: [1] 79.4 µM | [3] 56.8 µM | [4] 63.1 µM | [12] 28.4 µM | [6] 17.9 µM | [7] 25.4 µM | [8] 22.6 µM | [9] 28.4 µM

CC(C)OC(=O)c1cc2c(OCC(O)CNC(C)(C)C)cccc2[nH]1 (centres undefined)
inactive: [1] | [2] | [4] | [12] | [5] | [7] | [15] | [8] | [17]

Oc1ccc(N=Nc2ccccc2)cc1
inactive: [3] | [4] | [5] | [14] | [15] | [8] | [9]
active: [1] 31 µM | [10] 61.9 µM

CCc1oc2ccccc2c1C(=O)c1cc(Br)c(O)c(Br)c1
active: [19] 3.01 µM | [4] 23.7 µM
inactive: [1] | [2] | [12]
